This passage reports cytotoxicity call results from the antibiotic and cytotoxicity screens of Wong et al. (2023).

About 1,500 (3.8%) of roughly 39,000 compounds were called active. Shown is part of a subset that was picked to be rich in actives.

This assay concerns HSkMC (human skeletal muscle cells). Put plainly: cytotoxicity call (relative viability < 0.9). The conditions noted are these: 10 µM.
For the compound `COc1ccc2[nH]c(=O)[nH]c(=O)c2c1`, the cytotoxicity call was “inactive”.

Regarding `C[C@@H]1CN([C@H](C)CO)C(=O)c2cc(NC(=O)NC3CCCCC3)ccc2O[C@@H](C)CCCCO[C@H]1CN(C)S(=O)(=O)c1cccs1`, the cytotoxicity call is “inactive”.

For `COc1ccc(NC(=O)N(C)C[C@H]2Oc3c(NC(=O)C4CCOCC4)cccc3C(=O)N([C@H](C)CO)C[C@H]2C)cc1`, the cytotoxicity call was “inactive”.

In the case of `COc1ccc(CN(C)C[C@@H]2OCCCC[C@@H](C)Oc3ccc(NC(=O)Nc4cccc5ccccc45)cc3C(=O)N([C@H](C)CO)C[C@H]2C)cc1`, the cytotoxicity call was “active”.

On to `O=c1/c(=C/c2cccc(Cl)c2)c2cccc3cccc1c32`, for which the cytotoxicity call is “inactive”.

For the compound `C=CC(C)(O)CCC=C(C)C` (stereo unspecified), the cytotoxicity call was “inactive”.

In the case of `C[C@H](CO)N1C[C@H](C)[C@H](CN(C)Cc2ccc(C(=O)O)cc2)Oc2ccc(NC(=O)Nc3ccc(C(F)(F)F)cc3)cc2CC1=O`, the cytotoxicity call is “inactive”.

Consider `Cc1noc(C)c1S(=O)(=O)N(C)C[C@@H]1Oc2ccc(NC(=O)CCC(F)(F)F)cc2CC(=O)N([C@@H](C)CO)C[C@H]1C`, for which the cytotoxicity call was “inactive”.

With `C[C@H](CO)N1C[C@H](C)[C@H](CN(C)C(=O)Nc2ccc(F)cc2)Oc2ccc(NC(=O)Nc3ccc(C(F)(F)F)cc3)cc2C1=O`, the cytotoxicity call is “inactive”.

On to `C[C@@H]1CN([C@H](C)CO)C(=O)Cc2cc(NS(=O)(=O)c3ccc(Cl)cc3)ccc2O[C@@H]1CN(C)C(=O)Nc1cccc2ccccc12`, for which the cytotoxicity call is “inactive”.

For the compound `Fc1ccccc1-c1nc2ccn(Cc3ccc(-c4ccc(C(F)(F)F)cc4C(F)(F)F)nn3)cc-2n1`, the cytotoxicity call was “active”.

As for `C/C=C1\NC(=O)[C@H]2CSSCC/C=C/[C@H](CC(=O)N[C@H](C(C)C)C(=O)N2)OC(=O)[C@H](C(C)C)NC1=O`, the cytotoxicity call is “active”.

`COc1ccc(C#Cc2ccc([C@H]3[C@@H](CO)N4CCCCN(S(=O)(=O)c5cn(C)cn5)C[C@@H]34)cc2)cc1`: the cytotoxicity call is “inactive”.

In the case of `C[C@@H]1CCCCO[C@@H](CN(C)C(=O)C2CCCCC2)[C@@H](C)CN([C@H](C)CO)C(=O)c2cc(NC(=O)Nc3ccc(C(F)(F)F)cc3)ccc2O1`, the cytotoxicity call is “inactive”.

Take `Cc1ccc(C(N)=S)c(=O)[nH]1`: the cytotoxicity call is “inactive”.

Consider `COc1ccc(CCN2C(=O)[C@@]3(c4ccc([N+](=O)[O-])cc4)CC(=O)N(CC45CC6CC(CC(C6)C4)C5)[C@@H]3c3ccc(CO)cc32)cc1`, for which the cytotoxicity call was “inactive”.

As for `Cc1noc(C)c1S(=O)(=O)N(C)C[C@H]1OCCCC[C@H](C)Oc2ccc(NC(=O)Nc3ccccc3)cc2C(=O)N([C@H](C)CO)C[C@@H]1C`, the cytotoxicity call was “active”.

Turning to `CCC(C)C1OC2(C=CC1C)CC1CC(CC=C(C)C(OC3CC(OC)C(OC4CC(OC)C(O)C(C)O4)C(C)O3)C(C)C=CC=C3COC4C(OC)C(C)=CC(C(=O)O1)C34O)O2` (stereo unspecified), the cytotoxicity call is “active”.

On to `Cc1ccc(S(=O)(=O)Nc2ccc3c(c2)C(=O)N([C@@H](C)CO)C[C@@H](C)[C@H](CN(C)C(=O)Nc2ccc(F)cc2)OCCCC[C@@H](C)O3)cc1`, for which the cytotoxicity call is “inactive”.

`C[C@@H]1CN([C@H](C)CO)C(=O)c2cc(NC(=O)Nc3ccc(F)cc3)ccc2O[C@H]1CN(C)Cc1ccc(Oc2ccccc2)cc1`: the cytotoxicity call was “inactive”.

With `C[C@@H]1CCCCO[C@@H](CN(C)C(=O)Nc2cccc3ccccc23)[C@H](C)CN([C@H](C)CO)C(=O)c2cc(NS(=O)(=O)c3cccs3)ccc2O1`, the cytotoxicity call was “inactive”.

For `C[C@@H]1CN([C@@H](C)CO)C(=O)c2cccc(NC(=O)C3CCOCC3)c2O[C@H]1CN(C)Cc1ccncc1`, the cytotoxicity call is “inactive”.

For the compound `C/C(=C\CC[C@@H](C)[C@H]1C[C@@H](O)[C@@]2(C)[C@H]3CC[C@H]4C(C)(C)[C@@H](O[C@@H]5O[C@@H](CO[C@H]6OC[C@@H](O)[C@@H](O)[C@@H]6O)[C@@H](O)[C@@H](O)[C@@H]5O)CC[C@@]45C[C@@]35C[C@@H](O)[C@]12C)C(=O)O[C@H]1O[C@@H](CO)[C@@H](O)[C@@H](O)[C@@H]1O`, the cytotoxicity call was “inactive”.

On to `CC(=O)O[C@H](C[C@H](O)C(C)(O)CCC=C(C)C)/C(C)=C/COC[C@@H](O)[C@@H](O)[C@@H](O)[C@@H](O)CO` (stereo partly specified), for which the cytotoxicity call is “inactive”.

`COc1ccc(NC(=O)N2CCCCN3[C@H](COCCN(C)C)[C@H](c4ccc(C#Cc5ccccc5)cc4)[C@@H]3C2)cc1`: the cytotoxicity call was “active”.

In the case of `C[C@@H]1CC[C@@]2(OC1)O[C@H]1C[C@H]3[C@H]4C[C@@H](O)[C@H]5C[C@@H](O[C@@H]6O[C@H](CO)[C@H](O[C@@H]7O[C@H](CO)[C@@H](O)[C@H](O[C@@H]8OC[C@@H](O)[C@H](O)[C@H]8O)[C@H]7O[C@@H]7O[C@H](CO)[C@@H](O[C@@H]8O[C@H](CO)[C@@H](O)[C@H](O)[C@H]8O)[C@H](O)[C@H]7O)[C@H](O)[C@H]6O)CC[C@]5(C)[C@@H]4CC[C@]3(C)[C@H]1[C@@H]2C`, the cytotoxicity call was “active”.

`C[C@@H]1CN([C@@H](C)CO)C(=O)c2cc(NC(=O)CCCN(C)C)ccc2O[C@H]1CN(C)S(=O)(=O)c1ccc(Cl)cc1`: the cytotoxicity call is “inactive”.

In the case of `Cc1ccc(-c2cnc3c(c2)C(=O)N([C@@H](C)CO)C[C@@H](C)[C@H](CN(C)C(=O)Cc2ccncc2)O3)cc1`, the cytotoxicity call is “inactive”.

For `COc1cc(NC(=O)c2cccc(-n3cc(NC(=O)Nc4cccc(C)c4)cn3)c2)cc(OC)c1OC`, the cytotoxicity call is “active”.

As for `C[C@@H](Oc1cc(-n2cnc3ccc(CN4CCN(C)CC4)cc32)sc1C(N)=O)c1ccccc1C(F)(F)F`, the cytotoxicity call was “active”.

As to `COc1ccc(-n2nc(CCC(=O)N(C)O)cc2-c2ccc(Cl)cc2)cc1`, the cytotoxicity call is “inactive”.

Regarding `C[C@@H]1CN([C@@H](C)CO)C(=O)Cc2cc(NC(=O)Nc3cccc4ccccc34)ccc2O[C@H]1CN(C)CC1CCCCC1`, the cytotoxicity call is “inactive”.

For `C[C@@H]1CCCCO[C@@H](CN(C)C)[C@@H](C)CN([C@H](C)CO)C(=O)c2cc(NC(=O)Nc3ccc(C(F)(F)F)cc3)ccc2O1`, the cytotoxicity call was “inactive”.

Take `C=CC[C@@H](CC(=O)N(CCO)Cc1ccccc1)C(=O)N[C@@H](COC(=O)[C@@H](CC=C)Cc1ccc(F)cc1)Cc1c[nH]c2ccccc12`: the cytotoxicity call is “active”.

On to `O=C(C[C@@H]1C[C@@H]2c3cc(NC(=O)Nc4ccccc4F)ccc3O[C@@H]2[C@@H](CO)O1)NCc1ccc(Oc2ccccc2)cc1`, for which the cytotoxicity call is “inactive”.

Consider `O=C1CN(S(=O)(=O)Cc2ccccc2)C[C@@H]2[C@H](c3ccc(C#Cc4ccc(F)cc4)cc3)[C@@H](CO)N12`, for which the cytotoxicity call is “inactive”.

In the case of `C[C@@H]1CCCCO[C@H](CN(C)Cc2ccc(C(=O)O)cc2)[C@H](C)CN([C@H](C)CO)C(=O)c2cc(NC(=O)Nc3ccc(F)cc3)ccc2O1`, the cytotoxicity call was “inactive”.

Consider `COc1ccc(-c2ccc3c(c2)O[C@H](CN(C)CC2CCOCC2)[C@@H](C)CN([C@@H](C)CO)S3(=O)=O)cc1`, for which the cytotoxicity call is “inactive”.

Turning to `COc1ccccc1C#Cc1ccc2c(c1)O[C@H](CN(C)Cc1ccncc1)[C@H](C)CN([C@@H](C)CO)S2(=O)=O`, the cytotoxicity call was “inactive”.

For the compound `CCNC(=O)C[C@H]1C=C[C@H](NC(=O)C2CC2)[C@@H](CO)O1`, the cytotoxicity call was “inactive”.

`C[C@H]1CN([C@@H](C)CO)C(=O)Cc2cc(NC(=O)Cc3cn(C)c4ccccc34)ccc2O[C@@H]1CN(C)Cc1ccc(C(=O)Nc2ccccc2N)cc1`: the cytotoxicity call was “inactive”.

Consider `CC(C=CC=C(C)C=CC(=O)C1(C)CC(O)CC1(C)C)=CC=CC=C(C)C=CC=C(C)C=CC1=C(C)CC(O)CC1(C)C` (stereo unspecified), for which the cytotoxicity call was “inactive”.

With `C[C@@H]1CN([C@@H](C)CO)C(=O)c2cc(NC(=O)Nc3ccccc3)ccc2O[C@@H](C)CCCCO[C@H]1CN(C)Cc1ccc(C(F)(F)F)cc1`, the cytotoxicity call was “active”.

`C[C@H]1CN([C@@H](C)CO)C(=O)Cc2cc(NC(=O)C3CCCCC3)ccc2O[C@@H]1CN(C)C(=O)Nc1ccc(C(F)(F)F)cc1`: the cytotoxicity call was “inactive”.

Turning to `CCOC(=O)N1CCN(C(=O)C2CCN(S(=O)(=O)N(CC)CC)CC2)CC1`, the cytotoxicity call was “inactive”.

As for `C[C@@H]1CN([C@H](C)CO)C(=O)Cc2cc(NC(=O)C3CCCCC3)ccc2O[C@H]1CN(C)Cc1ccc(Cl)c(Cl)c1`, the cytotoxicity call is “inactive”.

For `CN(C)CCc1cc(Br)c(OCCCNC(=O)/C=C/c2cc(Br)c(OCCN3CCCCC3)c(Br)c2)c(Br)c1`, the cytotoxicity call is “inactive”.

For `CC(=O)N(C)C[C@@H]1Oc2ncc(C#C[C@@H](C)O)cc2C(=O)N([C@@H](C)CO)C[C@@H]1C`, the cytotoxicity call is “inactive”.

`COC(=O)C[C@H]1CC[C@H](N)[C@@H](CO)O1`: the cytotoxicity call is “inactive”.

As for `CCCC[C@@H](C)/C=C(C)/C=C(\C)C(=O)NC1=C[C@@](O)(/C=C/C=C/C=C/C(=O)NC2C(=O)CCC2=O)[C@@H]2O[C@@H]2C1=O`, the cytotoxicity call was “active”.

Regarding `C[C@@H]1CN([C@H](C)CO)C(=O)c2cc(NS(=O)(=O)c3ccc(Cl)cc3)ccc2O[C@@H](C)CCCCO[C@H]1CN(C)C(=O)C1CCCCC1`, the cytotoxicity call was “inactive”.

As for `COc1ccc(NC(=O)Nc2ccc3c(c2)CC(=O)N([C@H](C)CO)C[C@H](C)[C@H](CN(C)Cc2ccc(Oc4ccccc4)cc2)O3)cc1`, the cytotoxicity call was “inactive”.

For the compound `C[C@@H]1CCCCO[C@H](CN(C)Cc2ccc(C(=O)O)cc2)[C@H](C)CN([C@H](C)CO)C(=O)c2cc(NC(=O)Nc3ccc(C(F)(F)F)cc3)ccc2O1`, the cytotoxicity call was “inactive”.

For the compound `C[C@@H]1CN([C@@H](C)CO)C(=O)Cc2cc(NC(=O)NC3CCCCC3)ccc2O[C@H]1CN(C)Cc1ccc(Cl)c(Cl)c1`, the cytotoxicity call was “inactive”.

As to `Cn1cnc(S(=O)(=O)N2C[C@H](O)COC[C@@H]3O[C@@H](CC(=O)NCc4cccc(F)c4)CC[C@H]32)c1`, the cytotoxicity call was “inactive”.

With `C[C@H]1CN([C@@H](C)CO)C(=O)Cc2cc(NC(=O)Nc3ccc(C(F)(F)F)cc3)ccc2O[C@H]1CN(C)C(=O)Nc1ccc(F)cc1`, the cytotoxicity call is “inactive”.

Turning to `C[C@@H]1CN([C@@H](C)CO)C(=O)c2cc(NS(C)(=O)=O)ccc2O[C@H]1CN(C)Cc1ccc(C(=O)Nc2ccccc2N)cc1`, the cytotoxicity call is “inactive”.

Consider `Cc1sc2[nH]cnc(=S)c2c1C`, for which the cytotoxicity call is “inactive”.

As to `COc1ccc(NC(=O)Nc2cccc3c2O[C@@H](CN(C)C(=O)Nc2ccc(C(F)(F)F)cc2)[C@@H](C)CN([C@@H](C)CO)C3=O)cc1`, the cytotoxicity call is “inactive”.

With `Cc1ccc(S(=O)(=O)Nc2ccc3c(c2)C(=O)N([C@H](C)CO)C[C@H](C)[C@@H](CN(C)C(=O)CCC(F)(F)F)OCCCC[C@@H](C)O3)cc1`, the cytotoxicity call is “inactive”.

`COc1ccc(C(=O)O)c(O)c1OC`: the cytotoxicity call is “inactive”.
